Data on 8 compounds can be found in PubChem BioAssay (NCI).

About 83,000 compounds went through this panel and 20% of them were active in at least one assay; those are over-represented in the sample as a whole.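 Testing used 96-well plates and a 48-hour single-concentration exposure. Example: -40 means 40% of the starting cells died.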 Values without a mark were called inactive. The source made the active and inactive calls. Rule for the calls: active = growth percent below 10; inactive = the rest.

Some test systems named below: NCI-H23 lung; NCI-H226 lung; NCI-H322M lung; HOP-62 NSCLC; NCI-H460 lung; HOP-92 NSCLC; NCI-H522 lung; A549/ATCC NSCLC; 786-0 renal; COLO 205 colon; DU-145 prostate; K-562 leukemia; MALME-3M melanoma; MDA-MB-231 breast; RXF 393 renal; SF-268 CNS; SF-295 CNS; SF-539 CNS; UACC-257 melanoma; M14 melanoma.
Common to all, as to assay: NCI-60 one-dose screen, 48 h (100 = growth as untreated, 0 = no growth, -100 = all killed)
Common to all, as to details: 10 µM unless noted

In the case of `COc1ccc(-c2cc(C(=O)N3N=C(c4ccc(N)cc4)CC3c3ccc(Cl)cc3)c3ccccc3n2)cc1` (stereo not given), the growth is 48.1% with NCI-H23 lung; 76.5% in the assay with NCI-H226 lung; 52.4% in the assay with NCI-H322M lung; 36.3% with HOP-62 NSCLC; 12.8% with NCI-H460 lung; 45.4% in the assay on HOP-92 NSCLC. The growth with NCI-H522 lung was -3.25% (active); in the assay on A549/ATCC NSCLC, 16.9%; in the assay with 786-0 renal, 25.4%; in the assay on COLO 205 colon, 2.76% (active); in the assay with DU-145 prostate it was 13.9%; with K-562 leukemia, 7.4% (active). Besides, the growth was 79% with MALME-3M melanoma; 44.2% in the assay with MDA-MB-231 breast; 21.6% in the assay with RXF 393 renal; 35% in the assay on SF-268 CNS; 21.6% with SF-295 CNS; 5.56% (active) in the assay with SF-539 CNS. In addition, the growth in the assay with UACC-257 melanoma was 55.2%; with M14 melanoma, 9.68% (active).
For the compound `OC1CSSC1Cn1cnc2c(Nc3ccc(OCc4cccc(F)c4)c(Cl)c3)ncnc21` (stereo not given), the growth in the assay on NCI-H23 lung was -69.4% (active); in the assay on NCI-H226 lung, 4.07% (active); in the assay on NCI-H322M lung it was -27.8% (active); with HOP-62 NSCLC it was -27.2% (active); in the assay on NCI-H460 lung, -6.17% (active); with HOP-92 NSCLC, 139%. For the same compound, the growth with NCI-H522 lung is -31.6% (active); in the assay on A549/ATCC NSCLC, 3.03% (active); with 786-0 renal it was 69.5%; in the assay with COLO 205 colon, -58.3% (active); with DU-145 prostate, -36.8% (active); in the assay with K-562 leukemia, -56.7% (active). Further, the growth with MALME-3M melanoma is -5.08% (active); with MDA-MB-231 breast, -59.2% (active); in the assay with RXF 393 renal, 42.3%; in the assay with SF-268 CNS, -41.5% (active); with SF-295 CNS it was 4.71% (active); with SF-539 CNS it was -3.08% (active). In addition, the growth in the assay with UACC-257 melanoma is 26.6%; in the assay with M14 melanoma, -81.1% (active).
As to `O=c1cc(CNc2cc(F)cc(F)c2)c2ccc(I)cc2[nH]1`, the growth in the assay with NCI-H23 lung is 46.3%; with NCI-H226 lung, 68.6%; in the assay with NCI-H322M lung, 48.3%; with HOP-62 NSCLC it was 37.5%; with NCI-H460 lung it was 18.5%; in the assay on HOP-92 NSCLC, 54%. In addition, the growth was 15.6% in the assay on NCI-H522 lung; 38.6% in the assay with A549/ATCC NSCLC; 43.7% with 786-0 renal; 33.7% in the assay on COLO 205 colon; 38.4% in the assay with DU-145 prostate; 9.97% (active) in the assay on K-562 leukemia. Moreover, the growth is 38.9% with MALME-3M melanoma; 60.6% in the assay with MDA-MB-231 breast; 15.1% in the assay on RXF 393 renal; 46.9% in the assay with SF-268 CNS; 30.9% in the assay with SF-295 CNS; -12.6% (active) with SF-539 CNS. Moreover, the figures for the growth with UACC-257 melanoma and in the assay on M14 melanoma were 53.4% and 20%, respectively.
In the case of `Cn1c(=O)[nH]c(=O)c2nc3c(nc21)-c1ccccc1C3=O`, the growth with NCI-H23 lung is 95.6%; with NCI-H226 lung it was 92.2%; in the assay on NCI-H322M lung, 102%; in the assay with HOP-62 NSCLC, 94.3%; with NCI-H460 lung, 102%; with HOP-92 NSCLC, 100%. Also, the growth with NCI-H522 lung was 96.4%; with A549/ATCC NSCLC, 106%; in the assay with 786-0 renal, 101%; with COLO 205 colon it was 114%; with DU-145 prostate, 104%; with K-562 leukemia, 99%. Besides, the growth is 102% in the assay on MALME-3M melanoma; 101% in the assay on MDA-MB-231 breast; 99.3% in the assay with RXF 393 renal; 99.3% with SF-268 CNS; 97.7% in the assay on SF-295 CNS; 95.8% in the assay on SF-539 CNS. Also, the growth in the assay with UACC-257 melanoma is 102%; with M14 melanoma, 99.4%.
For the compound `CC1(C)N=C(N)N=C(N)N1c1ccc(S(=O)(=O)Nc2nccs2)cc1`, the growth in the assay with NCI-H23 lung is 101%; in the assay with NCI-H226 lung, 101%; in the assay with NCI-H322M lung it was 104%; with HOP-62 NSCLC, 95.8%; in the assay on NCI-H460 lung it was 104%; in the assay on HOP-92 NSCLC, 87.2%. The growth with NCI-H522 lung was 91.1%; in the assay on A549/ATCC NSCLC it was 96.1%; with 786-0 renal, 99.5%; with COLO 205 colon it was 105%; in the assay on DU-145 prostate it was 103%; with K-562 leukemia, 98.9%. The growth in the assay with MALME-3M melanoma is 99.3%; with MDA-MB-231 breast, 103%; in the assay with RXF 393 renal it was 105%; in the assay with SF-268 CNS, 94.3%; in the assay with SF-295 CNS it was 101%; in the assay on SF-539 CNS, 95.1%. In addition, the growth with UACC-257 melanoma is 98.5%; with M14 melanoma it was 99.6%.
On to `N#C/C(=C\c1ccc(-c2cccc(Cl)c2)o1)C(=O)Nc1ncc(Cc2ccc(Cl)cc2)s1`, for which the growth with NCI-H23 lung was 59.6%; in the assay on NCI-H226 lung, 74%; in the assay with NCI-H322M lung, 33.6%; with HOP-62 NSCLC, 15.9%; in the assay with NCI-H460 lung, 25%; with HOP-92 NSCLC, 79.8%. The growth is 83.4% with NCI-H522 lung; 31.6% in the assay on A549/ATCC NSCLC; 37.3% with 786-0 renal; 83.7% with COLO 205 colon; 55.9% in the assay on DU-145 prostate; 80.6% in the assay with K-562 leukemia. Further, the growth in the assay on MALME-3M melanoma is 42.7%; in the assay with MDA-MB-231 breast it was 34.1%; with RXF 393 renal, 86.7%; in the assay on SF-268 CNS it was 72%; with SF-295 CNS it was 45.3%; in the assay with SF-539 CNS, 56.6%. For the same compound, the growth in the assay on UACC-257 melanoma is 23.9%; with M14 melanoma, 62.5%.
`C=C(C)[C@@H]1CC[C@]2(CO)CC[C@]3(C)[C@H](CC[C@@H]4[C@@](C)(CCCN)[C@H](C(=C)C)CC[C@]43C)[C@@H]12`: the growth with NCI-H23 lung is -70.1% (active); in the assay with NCI-H226 lung, 13.1%; in the assay on NCI-H322M lung it was -53.9% (active); in the assay with HOP-62 NSCLC it was -62.8% (active); in the assay on NCI-H460 lung, -93.8% (active); in the assay with HOP-92 NSCLC, -41% (active). Further, the growth was -48.6% (active) in the assay with NCI-H522 lung; -68.8% (active) with A549/ATCC NSCLC; -98.5% (active) in the assay with 786-0 renal; -58% (active) with COLO 205 colon; -44.8% (active) in the assay on DU-145 prostate; -5.14% (active) in the assay with K-562 leukemia. In addition, the growth was -94.7% (active) with MALME-3M melanoma; -96.3% (active) in the assay on MDA-MB-231 breast; -85.3% (active) with RXF 393 renal; -41.9% (active) in the assay on SF-268 CNS; -75.5% (active) with SF-295 CNS; -97.1% (active) with SF-539 CNS. For the same compound, the values for the growth in the assay on UACC-257 melanoma and in the assay with M14 melanoma were -78.9% (active) and -74.9% (active), respectively.
With `CN(C)CCn1c(=O)c2ccccc2n2nc3ccccc3c12`, the growth with NCI-H23 lung is 87.3%; with NCI-H226 lung it was 84.8%; with NCI-H322M lung, 85%; in the assay on HOP-62 NSCLC, 90.9%; with NCI-H460 lung it was 70.4%; in the assay on HOP-92 NSCLC, 99.6%. The growth with NCI-H522 lung was 97.4%; with A549/ATCC NSCLC it was 61.2%; with 786-0 renal, 93.9%; in the assay with COLO 205 colon, 57.2%; with DU-145 prostate, 101%; in the assay with K-562 leukemia, 86.5%. Further, the growth in the assay on MALME-3M melanoma was 92.4%; in the assay on MDA-MB-231 breast it was 90.8%; with RXF 393 renal, 74.3%; with SF-268 CNS it was 98.6%; in the assay on SF-295 CNS, 75%; in the assay with SF-539 CNS, 87.9%. For the same compound, the figures for the growth in the assay on UACC-257 melanoma and with M14 melanoma were 105% and 92.1%, respectively.
